This is part of a sample that, as a whole, favours compounds with a hit. Of some 83,000 tested, about 20% had one in any assay.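 Activity criterion: percent growth below 10, measured after cells in 96-well plates were exposed to a single compound concentration for 48 hours.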 Activity calls are given as the source filed them.
The molecules below were run on CAKI-1 renal (assay: NCI-60 one-dose screen, 48 h (100 = growth as untreated, 0 = no growth, -100 = all killed)). Conditions: 10 µM unless noted.
Procedure: Growth inhibition of the CAKI-1 human tumor cell line is measured as a screen for anti-cancer activity. Cells are grown in 96 well plates and exposed to the test compound for 48 hours. Compounds are tested at a single concentration, which is 10^-5 M for most compounds. The reported endpoint is percent growth (GI% or GIPRCNT), where numbers from 0 - 100% represent growth inhibition, and numbers from -100% - 0 represent cell death. For example, a value of 40 represents 60% growth inhibition. A value of 0 means no net growth occurred over the course of the experiment. A value of -40 indicates 40% of cells at the beginning of the experiment died by the end of the experiment. A value of -100 means all cells are dead at the end of the experiment.
NCI-60 Human Tumor Cell Lines Screen was performed using the standard one-dose NCI protocol, which is described in more detail at https://dtp.cancer.gov/discovery_development/nci-60/default.htm.
Compounds with GIPRCNT values below 10 were considered active. Activity score was based on GIPRCNT using the following formula: […]
Score is 0 for GIPRCNT values of 100 or above, 50 for GIPRCNT values of 0, and 100 for GIPRCNT values of -100.
For O=C(c1ccccc1)c1ccccc1-c1ccccc1, the growth was 17.4% (inactive). In the case of Cc1ccc(C(=O)Nc2ccc(CN3CCN(C)CC3)c(C(F)(F)F)c2)cc1C#Cc1cnc(N)c2ccc(F)cc12, the growth is reported as -58% (active). With CC1CCCCC[N+]12CCCC2 (stereo not given) the growth was 98.7% (inactive). With C#CCCCCCCC[C@@H]1OC(=O)[C@H]([C@@H](C)CC)NC(=O)[C@H]([C@@H](C)CC)NC(=O)CC(=O)[C@@H]1C the growth was 71.4% (inactive). With Nc1ncn([C@@H]2O[C@H](CO)[C@@H](O)C2(F)F)c(=O)n1 the growth was 27.9% (inactive). Cc1nc(N)sc1C(=O)NCCO was tested, and the growth was 129% (inactive). For O=C(CN1CCN(c2cccc(Cl)c2)CC1)N1CCN(c2nnc(-c3ccc(Cl)cc3)c(-c3ccc(Cl)cc3)n2)CC1, the growth was 105% (inactive). With CCCCCCCCCCCCCCCCCC1=NCCN1CCNC(C)=O the growth was 87.6% (inactive). With Cc1nc2c(nnn2-c2ccccc2)c2nc(-c3ccc(Cl)cc3)oc(=O)c12 the growth was 94.7% (inactive). In the case of CCCCCCCCCCCCCCCCC(=O)O.CCCCCCCCCCCCCCCCCC(=O)O.CCCCCCCCCCCCCCCCCC(=O)O.CCCCCCCCCCCCCCCCCC(=O)O.CCCCCCCCCCCCCCCCCC(=O)O.CO[CH-]OC12COC1CC(O)C1(C)C(O)C(OC(C)O)C3=C(C)C(OC(=O)C(O)C([NH-])c4ccccc4)CC(O)(C(OC(=O)c4ccccc4)C21)C3(C)C.[Cu+].[Zn].[Zn].[Zn].[Zn].[Zn] (stereo not given), the growth is reported as 27% (inactive). In the case of O=C(/C=C/c1cccc(O)c1)c1cccc(-n2cc(-c3ccc(Cl)cc3)[nH]c2=O)c1, the growth is reported as -53.9% (active). For CN1C(=O)C(=Cc2coc3ccc(Br)cc3c2=O)C(=O)N(C)C1=O, the growth was 101% (inactive). For CCN(CC)CCOC(=O)c1cccnc1, the growth was 99.6% (inactive). For CCOC(=O)CSSCC(=O)OCC, the growth was 97.5% (inactive). CCN(CC)CCCNc1c2ccc(Cl)cc2nc2ccc(OC)cc12 was tested, and the growth was 4.67% (active). In the case of COCn1c(C(=O)OC)cc2oc(/C=C3/SC(=S)N(N)C3=O)cc21, the growth is reported as 87.3% (inactive). COc1cc(N)c2nccc(C)c2c1OC was tested, and the growth was 98.4% (inactive). With N=C(c1ccccc1)N(Cc1ccccc1)Cc1ccccc1 the growth was 89.8% (inactive). With COc1cccc(-c2cc(-c3cc4ccccc4oc3=O)nc(N)n2)c1 the growth was 111% (inactive). With CCOC(=O)C1=C(C(F)(F)F)NC(=S)NC1CN1C(=O)c2ccccc2C1=O (stereo not given) the growth was 88.3% (inactive). With CC#Cc1nc(Nc2cc(C)[nH]n2)c2ccccc2n1 the growth was -33.2% [100 µM] (active). In the case of COc1ccc(C(=O)N2N=C(c3ccc(Br)cc3)CC2c2cn(-c3ccccc3)nc2-c2ccccc2)cc1 (stereo not given), the growth is reported as 75% (inactive). With COc1cc(OC)c(/C=C/c2ccc3ccccc3[n+]2C)c(OC)c1 the growth was 68.4% (inactive). For O=C(C(=O)N1CCOCC1)c1ccc(O[C@H]2O[C@H](CO)[C@@H](O)[C@H](O)[C@@H]2O)cc1, the growth was 100% (inactive). With CCC(C)C1NC(=O)C(CC(C)C)NC(=O)C(C)NC(=O)C(C(C)C)NC(=O)C(CCCCN)NC(=O)C(CC(C)C)NC(=O)C(C(C)C)NC(=O)[C@H](C)NC(=O)C(C(C)CC)NC(=O)C(CCCN=C(N)N)NC(=O)C(CCCCN)NC(=O)C(CCCN=C(N)N)NC(=O)C(CCCCN)NC(=O)C([C@H](C)CC)NC(=O)C(CCCCN)NC1=O (stereo not given in full) the growth was 8.2% (active). For CCCCCCCCCCCCCCCCNC(=O)Nc1ccc(C)c(NC(=O)NCCCCCCCCCCCCCCCC)c1, the growth was 117% (inactive). In the case of O=C1/C(=N\c2cc(=O)[nH]n2S(=O)(=O)c2ccccc2)Nc2ccccc21, the growth is reported as 84.8% (inactive). In the case of CCCC(CCC)Oc1ccc(CCCC2=C(O)c3ccccc3C(=O)C2=O)cc1, the growth is reported as 64.4% (inactive). In the case of CC(=O)OCC1O[C@@H](OC(C)=O)[C@@H](NC(=O)NS(=O)(=O)c2ccccc2)C(OC(C)=O)[C@@H]1OC(C)=O (stereo not given in full), the growth is reported as 94.9% (inactive). In the case of CCOc1nc(-c2ccccc2)cc2c(O)c(C(=O)N/N=C/c3ccccc3O)[nH]c(=O)c12, the growth is reported as 101% (inactive). For C=C(NC(=O)[C@H](C(C)C)N(C)c1cccc2[nH]ccc12)C(=O)OC, the growth was 92.6% (inactive). For O=C(Nc1cccc(Cn2c(=O)[nH]c3ccc(Oc4ncccn4)cc3c2=O)c1)c1cccc(F)c1, the growth was 89% (inactive). In the case of COc1cc(-c2nn(-c3ccc(NC(=O)Nc4ccc(Cl)c(Cl)c4)cc3)cc2-c2ccncc2)ccc1Cl, the growth is reported as 30.2% (inactive). For COc1ccc(Cn2cc3c(c2-c2ccc(O)cc2)CCc2cnoc2-3)cc1, the growth was 15.3% (inactive). O=C1/C(=C/c2ccc(Cl)cc2)CCC/C1=C\c1ccc(Cl)cc1 was tested, and the growth was 89.4% (inactive). In the case of CCCCCCNc1nc(N2CCOCC2)c2[nH]c(NCCCCCC)nc2n1, the growth is reported as -63.8% (active). For Cc1ccc(NC(=O)CCl)cc1Cl, the growth was 90.8% (inactive). In the case of Cc1ccc([C@@H]2C[C@H](O)Cc3ccccc3N2)s1, the growth is reported as 94.8% (inactive). With CC(=O)Nc1nc(C)c(C(=O)N/N=C/N2CCCCC2)s1 the growth was 132% (inactive). In the case of O=C(OCC1CC2(Cl)C(Cl)=C(Cl)C1(Cl)C2(Cl)Cl)C1C(C(=O)OCC2CC3(Cl)C(Cl)=C(Cl)C2(Cl)C3(Cl)Cl)C2(Cl)C(Cl)=C(Cl)C1(Cl)C2(Cl)Cl (stereo not given), the growth is reported as 90.8% (inactive).
